Measured values as given in the supplement of paper PMC12350171.
Counter-ions that a name gives are not always drawn.

The molecules below were run on Haemophilus parainfluenzae (assay: growth AUC normalised to DMSO control (fraction of control); higher = less growth inhibition, active = hit call of the paper). Conditions: 20 µM;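 active = AUC significantly below DMSO controls by Student t-fit with adjusted P under 0.01; inactive = not significantly reduced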.
How it was run: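 For the AUC endpoint, growth curves were integrated by the trapezoidal rule up to the exponential-to-stationary transition and normalised to DMSO controls on the same plate. The curves came from OD578 readings taken hourly for 24 h, in three biological replicates. Pathogens had been passaged anaerobically twice and inoculated at an OD578 of 0.01 into pre-reduced mGAM plates carrying 20 μM compound and 1% DMSO, sealed with breathable membranes. Medium for Haemophilus parainfluenzae also contained hemin and NAD.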
Cn1c(=O)c2c(ncn2C)n(C)c1=O [Caffeine] was tested, and the “growth AUC normalised to DMSO control” value was 1.04 (inactive).
With C#C[C@]1(O)CC[C@H]2[C@@H]3CCc4cc(O)ccc4[C@H]3CC[C@@]21C [Ethinylestradiol] the “growth AUC normalised to DMSO control” value was 1.04 (inactive).
With CC1(C)S[C@@H]2[C@H](NC(=O)[C@H](C(=O)O)c3ccsc3)C(=O)N2[C@H]1C(=O)O [Ticarcillin sodium] the “growth AUC normalised to DMSO control” value was 0.0663 (active).
With Nc1ccn([C@@H]2O[C@H](CO)[C@@H](O)C2(F)F)c(=O)n1 [Gemcitabine] the “growth AUC normalised to DMSO control” value was 1.1 (inactive).
With CCCNC(C)C(=O)Nc1c(C)csc1C(=O)OC (centres undefined) [Articaine hydrochloride] the “growth AUC normalised to DMSO control” value was 1.01 (inactive).
For Cc1ncc([N+](=O)[O-])n1CC(O)CCl (centres undefined) [Ornidazole], the “growth AUC normalised to DMSO control” value was 1 (inactive).
For CCc1ccc(CCOc2ccc(CC3SC(=O)NC3=O)cc2)nc1 (centres undefined) [Pioglitazone], the “growth AUC normalised to DMSO control” value was 0.955 (inactive).
c1ccc([C@H]2CN3CCSC3=N2)cc1 [Levamisole hydrochloride] was tested, and the “growth AUC normalised to DMSO control” value was 0.991 (inactive).
NS(=O)(=O)c1cc(C(=O)O)cc(N2CCCC2)c1Oc1ccccc1 [Piretanide] was tested, and the “growth AUC normalised to DMSO control” value was 1.06 (inactive).
CNC1(C)C2CCC(C2)C1(C)C (centres undefined) [Mecamylamine hydrochloride] was tested, and the “growth AUC normalised to DMSO control” value was 0.988 (inactive).
For COc1ccccc1Oc1c(NS(=O)(=O)c2ccc(C(C)(C)C)cc2)nc(-c2ncccn2)nc1OCCO [Bosentan], the “growth AUC normalised to DMSO control” value was 0.966 (inactive).
CCN1CCC[C@H]1CNC(=O)c1c(O)c(Cl)cc(Cl)c1OC [Raclopride] was tested, and the “growth AUC normalised to DMSO control” value was 0.944 (inactive).
With COCCc1ccc(OCC(O)CNC(C)C)cc1 (stereo not drawn) [Metoprolol-(+)-tartrate salt] the “growth AUC normalised to DMSO control” value was 0.952 (inactive).
In the case of C=CCSCC1Nc2cc(Cl)c(S(N)(=O)=O)cc2S(=O)(=O)N1 (centres undefined) [Althiazide], the “growth AUC normalised to DMSO control” value is reported as 1.07 (inactive).
In the case of O=C1c2ccccc2C(=O)C1c1ccccc1 [Phenindione], the “growth AUC normalised to DMSO control” value is reported as 0.973 (inactive).
CCOC(=O)C(C)(C)Oc1ccc(Cl)cc1 [Clofibrate] was tested, and the “growth AUC normalised to DMSO control” value was 1.01 (inactive).
With O=C1NCC2(CCN(CCc3ccccc3)CC2)O1 [Fenspiride hydrochloride] the “growth AUC normalised to DMSO control” value was 0.967 (inactive).
CC(=O)N(CC(O)CN(C(C)=O)c1c(I)c(C(=O)NCC(O)CO)c(I)c(C(=O)NCC(O)CO)c1I)c1c(I)c(C(=O)NCC(O)CO)c(I)c(C(=O)NCC(O)CO)c1I (centres undefined) [Iodixanol] was tested, and the “growth AUC normalised to DMSO control” value was 0.976 (inactive).
In the case of COc1cccc2c1C(=O)c1c(O)c3c(c(O)c1C2=O)C[C@@](O)(C(C)=O)C[C@@H]3O[C@H]1C[C@H](N)[C@H](O)[C@H](C)O1 [Daunorubicin hydrochloride], the “growth AUC normalised to DMSO control” value is reported as 0.997 (inactive).
With Cc1onc(-c2c(F)cccc2Cl)c1C(=O)N[C@@H]1C(=O)N2[C@@H]1SC(C)(C)[C@@H]2C(=O)O [Flucloxacillin sodium] the “growth AUC normalised to DMSO control” value was 0.944 (inactive).
In the case of CN(C)CCCSC(=N)N [Dimaprit dihydrochloride], the “growth AUC normalised to DMSO control” value is reported as 1.01 (inactive).
With CC(N/C(=N\C#N)Nc1ccncc1)C(C)(C)C (centres undefined) [Pinacidil monohydrate] the “growth AUC normalised to DMSO control” value was 1 (inactive).
For COC(=O)CCc1ccc(OCC(O)CNC(C)C)cc1 (centres undefined) [Esmolol hydrochloride], the “growth AUC normalised to DMSO control” value was 1.09 (inactive).
In the case of CC(C)(C)NC[C@@H](O)COc1cccc2c1CCCC2=O [(+) Levobunolol hydrochloride], the “growth AUC normalised to DMSO control” value is reported as 0.973 (inactive).
For C[N+](C)(C)CCOC(N)=O [Carbachol chloride], the “growth AUC normalised to DMSO control” value was 1.09 (inactive).
In the case of COC(=O)C1=C(C)NC(C)=C(C(=O)OCC(C)C)C1c1ccccc1[N+](=O)[O-] (centres undefined) [Nisoldipine], the “growth AUC normalised to DMSO control” value is reported as 0.996 (inactive).
For Cc1onc(-c2ccccc2Cl)c1C(=O)N[C@@H]1C(=O)N2[C@@H]1SC(C)(C)[C@@H]2C(=O)O [Cloxacillin sodium salt], the “growth AUC normalised to DMSO control” value was 0.914 (inactive).
With CCC1=C(C)CN(C(=O)NCCc2ccc(S(=O)(=O)NC(=O)N[C@H]3CC[C@H](C)CC3)cc2)C1=O [Glimepiride] the “growth AUC normalised to DMSO control” value was 1.02 (inactive).
CC(N)(Cc1ccc(O)c(O)c1)C(=O)O (centres undefined) [(L) Methyldopa] was tested, and the “growth AUC normalised to DMSO control” value was 1.04 (inactive).
With O=C(O)/C=C/c1ccc(Cn2ccnc2)cc1 [Ozagrel hydrochloride] the “growth AUC normalised to DMSO control” value was 1.03 (inactive).
In the case of CN(C)CCC(c1ccc(Cl)cc1)c1ccccn1 (centres undefined) [Chlorpheniramine maleate], the “growth AUC normalised to DMSO control” value is reported as 0.995 (inactive).
For CCS(=O)(=O)CCn1c([N+](=O)[O-])cnc1C [Tinidazole], the “growth AUC normalised to DMSO control” value was 0.987 (inactive).
COC1=CC(=O)C[C@@H](C)[C@]12Oc1c(Cl)c(OC)cc(OC)c1C2=O [Griseofulvin] was tested, and the “growth AUC normalised to DMSO control” value was 1.02 (inactive).
With CCC1NC(=O)c2cc(S(N)(=O)=O)c(Cl)cc2N1 (centres undefined) [Quinethazone] the “growth AUC normalised to DMSO control” value was 1.16 (inactive).
In the case of C[C@@H]1CCC[C@H](C)N1NC(=O)c1ccc(Cl)c(S(N)(=O)=O)c1 [Clopamide], the “growth AUC normalised to DMSO control” value is reported as 0.984 (inactive).
In the case of Cc1c(Cl)cccc1Nc1ncccc1C(=O)O [Clonixin lysinate], the “growth AUC normalised to DMSO control” value is reported as 1.06 (inactive).
With CCN(CCCCOC(=O)c1ccc(OC)c(OC)c1)C(C)Cc1ccc(OC)cc1 (centres undefined) [Mebeverine hydrochloride] the “growth AUC normalised to DMSO control” value was 1.03 (inactive).
In the case of Nc1ccc(S(=O)(=O)Nc2ccnn2-c2ccccc2)cc1 [Sulfaphenazole], the “growth AUC normalised to DMSO control” value is reported as 0.925 (inactive).
With CC(=O)CC(c1ccc([N+](=O)[O-])cc1)c1c(O)c2ccccc2oc1=O (centres undefined) [Acenocoumarol] the “growth AUC normalised to DMSO control” value was 0.992 (inactive).
